Assay results published in PubChem BioAssay AID1159580 (chemical genetic matrix, 2015).
Out of some 5,500 compounds screened, about 2,000 (36%) were called active. Not shown: some 18% with an inconclusive outcome. No stated cut-off is given here; in the data, active means normalized growth mostly below about 0.91 (no sharp cut-off); inconclusive means no clear call, values can overlap the other calls; inactive means mostly above about 0.92. Some of the results follow.

Test: chemical genetic growth profiling, strain panel (AID 1159580);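 further: tested at 20 µM; growth read once vehicle control cultures reached saturation at 30 °C; 1 = growth at the plate median or of vehicle wells; lower values mean less growth of the strain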
Conditions: growth OD
[1] = S. cerevisiae deletion strains, locus YDL101C, strain DUN1, active compounds read low
[2] = S. cerevisiae deletion strains, locus YHR030C, strain SLT2, active compounds read low

Measured: normalized growth

COc1ccc(CCNC(=S)NCCc2ccc(OC)c(OC)c2)cc1OC
inactive: S. cerevisiae deletion strains, locus YAL013W, strain DEP1, active compounds read low 0.998 | S. cerevisiae deletion strains, locus YBR229C, strain ROT2, active compounds read low 0.988 | S. cerevisiae deletion strains, locus YCL061C, strain MRC1, active compounds read low 0.993 | [1] 0.989 | S. cerevisiae deletion strains, locus YDR150W, strain NUM1, active compounds read low 0.985 | S. cerevisiae deletion strains, locus YEL061C, strain CIN8, active compounds read low 0.987 | S. cerevisiae deletion strains, locus YGR078C, strain PAC10, active compounds read low 0.981 | [2] 1 | S. cerevisiae deletion strains, locus YHR087W, strain rtc3, active compounds read low 0.979 | S. cerevisiae deletion strains, locus YJL187C, strain SWE1, active compounds read low 0.994 | S. cerevisiae deletion strains, locus YJR043C, strain POL32, active compounds read low 0.993 | S. cerevisiae deletion strains, locus YJR075W, strain HOC1, active compounds read low 1.04 | S. cerevisiae deletion strains, locus YLR039C, strain RIC1, active compounds read low 1.04 | S. cerevisiae deletion strains, locus YLR058C, strain SHM2 (second series), active compounds read low 1 | S. cerevisiae deletion strains, locus YLR085C, strain ARP6, active compounds read low 1.02 | S. cerevisiae deletion strains, locus YLR262C, strain YPT6, active compounds read low 1.02 | S. cerevisiae deletion strains, locus YML094W, strain GIM5, active compounds read low 0.981 | S. cerevisiae deletion strains, locus YMR219W, strain ESC1, active compounds read low 1 | S. cerevisiae deletion strains, locus YMR263W, strain SAP30, active compounds read low 1.06 | S. cerevisiae deletion strains, locus YMR307W, strain GAS1, active compounds read low 1.06 | S. cerevisiae deletion strains, locus YNL128W, strain TEP1, active compounds read low 1.02 | S. cerevisiae deletion strains, locus YNL153C, strain GIM3, active compounds read low 0.992 | S. cerevisiae deletion strains, locus YNL298W, strain CLA4 (second series), active compounds read low 1.01 | S. cerevisiae deletion strains, locus YNL322C, strain KRE1, active compounds read low 0.992 | S. cerevisiae deletion strains, locus YNR030W, strain Alg12, active compounds read low 1 | S. cerevisiae deletion strains, locus YPL055C, strain LGE1, active compounds read low 0.982 | S. cerevisiae deletion strains, locus YPL241C, strain CIN2, active compounds read low 1.08 | S. cerevisiae deletion strains, locus YPR135W, strain CTF4, active compounds read low 1.05 | S. cerevisiae strains, strain wild type, active compounds read low 1.01

COc1cc(CC/C(C)=N\O)ccc1OCc1ccc(Cl)c(Cl)c1
active: [2] 0.831 | S. cerevisiae deletion strains, locus YLR113W, strain HOG1, active compounds read low 0.816
inactive: S. cerevisiae deletion strains, locus YAR019C, strain CDC15, active compounds read low 0.973 | S. cerevisiae deletion strains, locus YBL105C, strain PKC1, active compounds read low 0.964 | S. cerevisiae deletion strains, locus YBR135W, strain CKS1, active compounds read low 0.97 | S. cerevisiae deletion strains, locus YBR136W, strain MEC1, active compounds read low 0.96 | S. cerevisiae deletion strains, locus YBR160W, strain CDC28, active compounds read low 0.975 | S. cerevisiae deletion strains, locus YDL017W, strain CDC7, active compounds read low 0.963 | S. cerevisiae deletion strains, locus YDL028C, strain MPS1, active compounds read low 0.959 | [1] 0.975 | S. cerevisiae deletion strains, locus YDL108W, strain KIN28, active compounds read low 0.947 | S. cerevisiae deletion strains, locus YDL132W, strain cdc53, active compounds read low 0.983 | S. cerevisiae deletion strains, locus YDL214C, strain PRR2, active compounds read low 0.818 | S. cerevisiae deletion strains, locus YDR052C, strain DBF4, active compounds read low 0.971 | S. cerevisiae deletion strains, locus YDR054C, strain cdc34, active compounds read low 0.968 | S. cerevisiae deletion strains, locus YDR226W, strain ADK1, active compounds read low 0.973 | S. cerevisiae deletion strains, locus YDR477W, strain SNF1, active compounds read low 0.868 | S. cerevisiae deletion strains, locus YER123W, strain YCK3, active compounds read low 0.767 | S. cerevisiae deletion strains, locus YER133W, strain GLC7, active compounds read low 0.864 | S. cerevisiae deletion strains, locus YFL009W, strain cdc4, active compounds read low 0.968 | S. cerevisiae deletion strains, locus YFL029C, strain CAK1, active compounds read low 0.968 | S. cerevisiae deletion strains, locus YFR003C, strain YPI1, active compounds read low 0.968 | S. cerevisiae deletion strains, locus YFR019W, strain FAB1, active compounds read low 0.808 | S. cerevisiae deletion strains, locus YFR028C, strain CDC14, active compounds read low 0.983 | S. cerevisiae deletion strains, locus YGR040W, strain KSS1, active compounds read low 0.862 | S. cerevisiae deletion strains, locus YGR052W, strain FMP48, active compounds read low 0.881 | S. cerevisiae deletion strains, locus YGR092W, strain DBF2, active compounds read low 0.824 | S. cerevisiae deletion strains, locus YHR079C, strain IRE1, active compounds read low 0.871 | S. cerevisiae deletion strains, locus YHR082C, strain KSP1, active compounds read low 0.883 | S. cerevisiae deletion strains, locus YHR205W, strain SCH9, active compounds read low 0.869 | S. cerevisiae deletion strains, locus YIL147C, strain SLN1, active compounds read low 0.962 | S. cerevisiae deletion strains, locus YJL095W, strain BCK1, active compounds read low 0.849 | S. cerevisiae deletion strains, locus YJL128C, strain PBS2, active compounds read low 0.916 | S. cerevisiae deletion strains, locus YJL157C, strain FAR1, active compounds read low 0.823 | S. cerevisiae deletion strains, locus YJR016C, strain ILV3, active compounds read low 0.969 | S. cerevisiae deletion strains, locus YJR066W, strain TOR1 (second series), active compounds read low 0.786 | S. cerevisiae deletion strains, locus YJR066W, strain TOR1, active compounds read low 0.867 | S. cerevisiae deletion strains, locus YKL048C, strain ELM1, active compounds read low 0.934 | S. cerevisiae deletion strains, locus YKL067W, strain YNK1, active compounds read low 0.865 | S. cerevisiae deletion strains, locus YKL101W, strain HSL1, active compounds read low 0.852 | S. cerevisiae deletion strains, locus YKL193C, strain SDS22, active compounds read low 0.968 | S. cerevisiae deletion strains, locus YKL203C, strain TOR2, active compounds read low 0.932 | S. cerevisiae deletion strains, locus YLR133W, strain CKI1, active compounds read low 0.875 | S. cerevisiae deletion strains, locus YLR403W, strain SFP1, active compounds read low 0.865 | S. cerevisiae deletion strains, locus YML070W, strain DAK1, active compounds read low 0.82 | S. cerevisiae deletion strains, locus YMR001C, strain CDC5, active compounds read low 0.967 | S. cerevisiae deletion strains, locus YMR205C, strain PFK2 (second series), active compounds read low 0.877 | S. cerevisiae deletion strains, locus YMR277W, strain FCP1, active compounds read low 0.968 | S. cerevisiae deletion strains, locus YNL006W, strain LST8, active compounds read low 0.975 | S. cerevisiae deletion strains, locus YNL020C, strain ARK1, active compounds read low 0.851 | S. cerevisiae deletion strains, locus YNL161W, strain CBK1, active compounds read low 0.973 | S. cerevisiae deletion strains, locus YNL183C, strain NPR1, active compounds read low 0.885 | S. cerevisiae deletion strains, locus YNL207W, strain RIO2, active compounds read low 0.965 | S. cerevisiae deletion strains, locus YNL222W, strain SSU72, active compounds read low 0.969 | S. cerevisiae deletion strains, locus YNL307C, strain MCK1 (second series), active compounds read low 0.845 | S. cerevisiae deletion strains, locus YOL078W, strain AVO1, active compounds read low 0.978 | S. cerevisiae deletion strains, locus YOL136C, strain PFK27, active compounds read low 0.84 | S. cerevisiae deletion strains, locus YOR061W, strain CKA2, active compounds read low 0.818 | S. cerevisiae deletion strains, locus YOR119C, strain RIO1, active compounds read low 0.931 | S. cerevisiae deletion strains, locus YOR231W, strain MKK1, active compounds read low 0.842 | S. cerevisiae deletion strains, locus YOR329C, strain SCD5, active compounds read low 0.972 | S. cerevisiae deletion strains, locus YPL031C, strain PHO85, active compounds read low 0.858 | S. cerevisiae deletion strains, locus YPL153C, strain RAD53, active compounds read low 0.833 | S. cerevisiae deletion strains, locus YPL204W, strain HRR25, active compounds read low 0.873 | S. cerevisiae deletion strains, locus YPL209C, strain IPL1, active compounds read low 0.968 | S. cerevisiae deletion strains, locus YPL256C, strain CLN2, active compounds read low 0.893 | S. cerevisiae deletion strains, locus YPR025C, strain CCL1, active compounds read low 0.98 | S. cerevisiae deletion strains, locus YPR106W, strain ISR1, active compounds read low 0.968 | S. cerevisiae deletion strains, locus YPR111W, strain DBF20, active compounds read low 0.962 | S. cerevisiae deletion strains, strain NNK1, active compounds read low 0.953 | S. cerevisiae deletion strains, strain TSCII, active compounds read low 0.97
